From the supplement of paper PMC10127200
Counter-ions that a name gives are not always drawn.

Experiments:
Assay in all cases: Euclidean distance of Cell Painting phenotypic profile (signed KS, 77 features) to DMSO centroid (dimensionless distance); 5 or 10 uM (library dependent); higher = stronger phenotypic change vs DMSO (phenoactivity)
Conditions in all cases: 48 h
[1] = test system: 786-O
How it was run: (§1)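 Harmony extracted 77 features from 20X confocal images (9 fields/well) of stained cells, scoring each as a signed Kolmogorov-Smirnov statistic against same-plate vehicle wells. The cells, five cancer lines and a healthy fibroblast line, had received library compounds for 48 h at 10 or 5 uM depending on library, with 0.1% DMSO final. Phenoactivity is the Euclidean distance from each plate-position-corrected, correlation-weighted, top-dose replicate-averaged profile to the median vehicle profile.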

[2] = test system: A549
How it was run: as §1

[3] = test system: DU145
How it was run: as §1

[4] = test system: FB
How it was run: as §1

[5] = test system: HEPG2
How it was run: as §1

[6] = test system: OVCAR4
How it was run: as §1

| Compound | Euclidean distance [1] | Euclidean distance [2] | Euclidean distance [3] | Euclidean distance [4] | Euclidean distance [5] | Euclidean distance [6] |
| --- | --- | --- | --- | --- | --- | --- |
| Nc1n[n+]([O-])c2ccccc2[n+]1[O-] [Tirapazamine] | 2.03 | 1.01 | 0.984 | 2.3 | 2.21 | 1.52 |
| CCCCCCCCCCCCCCCCCCOP(=O)([O-])OC1CC[N+](C)(C)CC1 [Perifosine (KRX-0401)] | 1.95 | 1.09 | 0.853 | 1.23 | 2.19 | 1.79 |
| CC(C)N(CCCNC(=O)Nc1ccc(C(C)(C)C)cc1)C[C@H]1O[C@@H](n2cc(Br)c3c(N)ncnc32)[C@H](O)[C@@H]1O | 0.633 | 1.32 | 1.19 | 1.58 | 1.15 | 0.804 |
| NC(=O)N1c2ccccc2CC(=O)c2ccccc21 [Oxcarbazepine] | 2.18 | 1.39 | 1.26 | 1.19 | 1.13 | 1.57 |
| CC(C)OC(=O)CCC/C=C\C[C@@H]1[C@@H](/C=C/C(F)(F)COc2ccccc2)[C@H](O)C[C@@H]1O [Tafluprost] | 1.72 | 1.49 | 0.876 | 1.25 | 0.711 | 0.833 |
| O=c1[nH]cnc2c1ncn2[C@H]1CC[C@@H](CO)O1 [Didanosine] | 1.21 | 1.3 | 1.12 | 0.891 | 0.649 | 0.793 |
| CO[C@H]1/C=C/O[C@@]2(C)Oc3c(C)c(O)c4c(O)c(c5c(nc6cc(C)ccn65)c4c3C2=O)NC(=O)/C(C)=C\C=C\[C@H](C)[C@H](O)[C@@H](C)[C@@H](O)[C@@H](C)[C@H](OC(C)=O)[C@@H]1C [Rifaximin] | 1.35 | 0.671 | 0.886 | 1 | 1.9 | 1.06 |
| N#Cc1ccc2[nH]c(O)c(-c3ccc(CN4CCOCC4)cn3)c2c1 | 3.45 | 2.98 | 2.02 | 1.79 | 1.72 | 3.02 |
| CCOc1nc2cccc(C(=O)O)c2n1Cc1ccc(-c2ccccc2-c2nnn[nH]2)cc1 [Candesartan] | 2.07 | 1.74 | 1.69 | 3.34 | 0.856 | 1.84 |
| CC(C)(C)[N+]([O-])=Cc1ccc(S(=O)(=O)O)cc1S(=O)(=O)O | 1.04 | 1.8 | 0.995 | 1.52 | 1.43 | 1.57 |
| Oc1c(I)cc(I)c2cccnc12 [Diiodohydroxyquinoline] | 1.24 | 1.68 | 0.746 | 1.01 | 0.677 | 1.2 |
| N=C(N)NC(=O)Cc1c(Cl)cccc1Cl [Guanfacine Hydrochloride] | 1.58 | 0.941 | 1.05 | 1.09 | 0.41 | 0.929 |
| Nc1ccc(C(=O)O)c(O)c1 [Sodium 4-Aminosalicylate] | 1.34 | 2.62 | 1.27 | 2.47 | 1.02 | 1.43 |
| CC[C@H](C)C(=O)O[C@H]1C[C@@H](C)C=C2C=C[C@H](C)[C@H](CC[C@@H]3C[C@@H](O)CC(=O)O3)[C@H]21 [Lovastatin] | 1.17 | 1.61 | 0.903 | 2 | 2.11 | 0.909 |
| CC(C)(C)[C@H]1CC[C@H](CC2=C(O)C(=O)c3ccccc3C2=O)CC1 [Buparvaquone] | 1.16 | 1.1 | 1.17 | 0.844 | 0.483 | 1.44 |
| CO[C@@]1(NC(=O)CSC[C@@H](N)C(=O)O)C(=O)N2C(C(=O)O)=C(CSc3nnnn3C)CS[C@@H]21 [Cefminox Sodium] | 1.29 | 0.521 | 2.14 | 1.02 | 0.714 | 1.32 |
| CC(C)NCC(O)COc1cccc2ccccc12 (stereo not drawn) [Propranolol HCl] | 1.23 | 0.818 | 0.949 | 0.645 | 0.798 | 1.01 |
| Cc1nc2n(c(=O)c1CCN1CCC(c3noc4cc(F)ccc34)CC1)CCCC2O (stereo not drawn) [Paliperidone] | 0.901 | 0.427 | 0.828 | 0.783 | 0.494 | 0.895 |
| CCOC(CN1CCN(CC(C)C(=O)c2ccccc2)CC1)c1ccccc1 (stereo not drawn) [Eprazinone 2HCl] | 1.87 | 1.02 | 1.2 | 1.38 | 1.56 | 1.28 |
| CN1CCN(c2nc(C3=C(c4c[nH]c5ccccc45)C(=O)NC3=O)c3ccccc3n2)CC1 [Sotrastaurin] | 2.18 | 1.58 | 1.36 | 2.47 | 1.37 | 1.2 |
| O=C1NC(=O)/C(=C/c2cccc(C(F)(F)F)c2)S1 | 1.83 | 1.41 | 0.82 | 1.49 | 0.755 | 0.797 |
| O=C(Nc1cccc(Cl)c1)c1ccccn1 | 1.22 | 0.467 | 0.841 | 0.785 | 0.522 | 0.899 |

| Compound | Euclidean distance [1] | Euclidean distance [2] | Euclidean distance [3] | Euclidean distance [4] | Euclidean distance [5] | Euclidean distance [6] |
| --- | --- | --- | --- | --- | --- | --- |
| CCCCCNC(=N)N/N=C/c1c[nH]c2ccc(OC)cc12 [Tegaserod Maleate] | 5.85 | 4.48 | 5.39 | 6.34 | 4.98 | 5.08 |
| CN1CCC[C@@H]1CCO[C@](C)(c1ccccc1)c1ccc(Cl)cc1 [Clemastine Fumarate] | 1.5 | 1.22 | 1.59 | 1.96 | 2.11 | 1.18 |
| CCc1cc(Nc2nccc(-c3c(-c4ccc(OC)c(C(=O)Nc5c(F)cccc5F)c4)nc4ccccn34)n2)c(OC)cc1N1CCC(N2CCN(S(C)(=O)=O)CC2)CC1 | 1.24 | 1.6 | 1.12 | 0.954 | 1.11 | 1.26 |
| Cc1[nH]cnc1CN1CCc2c(c3ccccc3n2C)C1=O [Alosetron Hydrochloride] | 1.67 | 0.744 | 0.859 | 0.731 | 0.664 | 1.33 |
| NC(=S)N/N=C/c1ncccc1N [Triapine] | 3.56 | 2.65 | 3.67 | 3.09 | 2.83 | 3.6 |
| CC1(C)Cc2c(-c3ccccc3)c(-c3ccc(Cl)cc3)c(CC(=O)O)n2C1 [Licofelone] | 0.977 | 1.12 | 1.32 | 1.22 | 0.815 | 1.41 |
| C/C(=C\C(=O)OCCCCCCCCC(=O)O)C[C@@H]1OC[C@H](C[C@@H]2O[C@H]2[C@@H](C)[C@H](C)O)[C@@H](O)[C@H]1O [Mupirocin calcium] | 1.28 | 0.948 | 1.83 | 0.82 | 0.518 | 1.26 |
| CCO[C@@H]1OC(=O)C[C@@H]1NC(=O)[C@@H]1CCCN1C(=O)[C@@H](NC(=O)c1ccc(N)c(Cl)c1)C(C)(C)C | 0.836 | 1.87 | 2.17 | 1.85 | 1.04 | 1.35 |
| CC[C@H]1OC(=O)[C@H](C)[C@@H](O[C@H]2C[C@@](C)(OC)[C@@H](O)[C@H](C)O2)[C@H](C)[C@@H](O[C@@H]2O[C@H](C)C[C@H](N(C)C)[C@H]2O)[C@](C)(O)C[C@@H](C)/C(=N\OCOCCOC)[C@H](C)[C@@H](O)[C@]1(C)O [Roxithromycin] | 1.03 | 0.649 | 0.699 | 1.1 | 0.654 | 1.42 |
| CC(=O)NCCCS(=O)(=O)O [Acamprosate Calcium] | 0.651 | 0.371 | 0.781 | 0.789 | 0.967 | 0.839 |
| CN(C)CCOc1ccc(-c2nc(-c3ccncc3)c(-c3ccc4c(c3)CC/C4=N\O)[nH]2)cc1 | 1.49 | 1.63 | 2.08 | 2.65 | 4.66 | 2.22 |
| c1cncc(CN2CCC(n3ncc4c(N5CCOCC5)nc(-c5ccc6[nH]ccc6c5)nc43)CC2)c1 | 4.57 | 4.67 | 4.08 | 4.59 | 3.78 | 3.57 |
| CCOC(=O)C1=C(C)NC(C)=C(C(=O)OC)C1c1cccc([N+](=O)[O-])c1 (stereo not drawn) [Nitrendipine] | 1 | 0.871 | 0.908 | 1.33 | 0.709 | 0.934 |
| CCCCCCCCCCCCCCCC(=O)O[C@@H]1[C@@H](O)[C@@H](O)[C@@H]([C@H](NC(=O)[C@@H]2C[C@@H](CCC)CN2C)[C@H](C)Cl)O[C@@H]1SC [Clindamycin palmitate HCl] | 1.39 | 1.05 | 0.981 | 1.12 | 0.578 | 1.08 |
| COc1cc(NC(=O)c2ccccn2)ccc1Cl | 1.08 | 0.966 | 0.845 | 1.02 | 0.638 | 1.19 |
| CC(=O)OC(C)OC(=O)C(C)c1ccc(-c2ccccc2)c(F)c1 (stereo not drawn) [Flurbiprofen Axetil] | 1.28 | 0.882 | 0.893 | 1.57 | 1.39 | 1.44 |
| O=C(O)CCC(=O)Nc1ccc(S(=O)(=O)Nc2nccs2)cc1 [Succinylsulfathiazole] | 0.988 | 0.655 | 0.789 | 1.1 | 1.01 | 2.02 |
| CNCCc1ccccn1 [Betahistine mesylate] | 0.848 | 0.566 | 1.17 | 0.999 | 0.422 | 0.933 |
| CCN(CC)CCCC(C)Nc1c2ccc(Cl)cc2nc2ccc(OC)cc12 (stereo not drawn) [Quinacrine 2HCl] | 3.59 | 4.6 | 2.81 | 5.56 | 4.32 | 3.92 |
| CNc1ncc(-c2ccc3c(=O)c(C(=O)O)cn(C4CC4)c3c2C)cc1C [Ozenoxacin] | 1.31 | 0.846 | 0.593 | 1.13 | 1.01 | 0.85 |
| Cn1c(Nc2ccc(C(F)(F)F)cc2)nc2cc(Oc3ccnc(-c4ncc(C(F)(F)F)[nH]4)c3)ccc21 | 1.98 | 1.97 | 1.46 | 3.86 | 1.24 | 1.5 |
